# The supplement of paper PMC11537057
# Structures can show the parent of a compound that is named as a salt. ± gives the standard deviation of the averaged measurements. In all, about 1,700 compounds were measured (“cell number in HSV-1-infected wells relative to infected DMSO wells (H2B-RFP signal)”: median about 100, highest 2% from about 140 on). The entries come from a sample that favours the highest values as a whole.
# System: A549 infected with HSV-1
# Assay: cell number in HSV-1-infected wells relative to infected DMSO wells (H2B-RFP signal); higher = more surviving cells (uninfected or antiviral-protected wells give about 200%; low = toxicity)
# Details: 10 µM; 48 h; MOI: 0.1
# Method: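 Selleck FDA-approved library (L1300) screened in duplicate at 10 µM on A549 H2B-mRuby cells in 384-well plates, infected with HSV-1 strain 17 YFP-ICP4 at MOI 0.1 one hour before drug addition. Imaged after 2 days at 37°C. Cell growth (H2B-RFP) and infection (ICP4-YFP) are expressed as % of DMSO-treated wells. Hits: growth >90% and infection <20% of DMSO.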
row,Structure (SMILES),cell number in HSV-1-infected wells [%]
1,Cc1c(O)cccc1C(=O)N[C@@H](CSc1ccccc1)[C@H](O)CN1C[C@H]2CCCC[C@H]2C[C@H]1C(=O)NC(C)(C)C [Nelfinavir Mesylate],157 ± 33
2,CC(C)(CO)C(O)C(=O)NCCC(=O)O [Calcium D-Panthotenate],118 ± 22
3,N[C@@H](CS)C(=O)O [L-Cysteine HCl],129 ± 9.3
4,CCCCS(=O)(=O)N[C@@H](Cc1ccc(OCCCCC2CCNCC2)cc1)C(=O)O [Tirofiban Hydrochloride],128 ± 12
5,COc1ccc(C[C@H](N)C(=O)N[C@H]2[C@@H](O)[C@H](n3cnc4c(N(C)C)ncnc43)O[C@@H]2CO)cc1 [Puromycin 2HCl],41.2 ± 1.6
6,Nc1ccn([C@@H]2O[C@H](CO)[C@@H](O)[C@@H]2O)c(=O)n1 [Cytarabine],44.2 ± 11
7,Nc1ccn([C@H]2CC[C@@H](CO)O2)c(=O)n1 [Zalcitabine],105 ± 7
8,Nc1ccn(C[C@@H](CO)OCP(=O)(O)O)c(=O)n1 [Cidofovir],164 ± 11
9,Nc1ccn([C@@H]2O[C@H](CO)[C@@H](O)[C@@H]2O)c(=O)n1 [Cytarabine hydrochloride],51.7 ± 21
10,Nc1c(Br)cc(Br)cc1CN[C@H]1CC[C@H](O)CC1 [Ambroxol HCl],117 ± 21
11,Nc1c(Br)cc(Br)cc1CN[C@H]1CC[C@H](O)CC1 [Ambroxol],63.56 ± 0.013
12,CC(C)C[C@H](NC(=O)[C@@H](NC(=O)c1cccc(-c2ccccc2)n1)[C@@H](C)O)B(O)O,79.7 ± 13
13,O=C1/C(=C2\Nc3ccc(S(=O)(=O)O)cc3C2=O)Nc2ccc(S(=O)(=O)O)cc21 [Indigo carmine],126 ± 4.3
14,OC[C@@H](O)CN1CCN(c2ccccc2)CC1 [Levodropropizine],99.4 ± 1.6
15,CCC1(c2c[nH]cn2)Cc2ccccc2C1 [Atipamezole],103 ± 19
16,CCC1(c2c[nH]cn2)Cc2ccccc2C1 [Atipamezole hydrochloride],95.8 ± 8.9
17,CCCCC(CC)COC(=O)C(C#N)=C(c1ccccc1)c1ccccc1 (stereo not given) [Octocrylene],115 ± 4.8
18,CCOC(=O)[C@H]1O[C@@H]1C(=O)N[C@@H](CC(C)C)C(=O)NCCC(C)C [Aloxistatin],150.2 ± 0.33
19,C[C@]1(COc2ccc(N3CCC(Oc4ccc(OC(F)(F)F)cc4)CC3)cc2)Cn2cc([N+](=O)[O-])nc2O1 [Delamanid],117 ± 18
20,OC[C@@H](O)[C@@H](O)[C@H](O)[C@H](O)CO [D-Mannitol],107 ± 11
21,OC[C@@H](O)[C@@H](O)[C@H](O)[C@@H](O)CO [Sorbitol],97.2 ± 17
22,OC[C@@H](O)[C@H](O)[C@@H](O)CO [Xylitol],146 ± 3
23,Cn1nnc(-c2ccc(-c3ccc(N4C[C@H](CO)OC4=O)cc3F)cn2)n1 [Tedizolid],104 ± 5.8

row,Structure (SMILES),cell number in HSV-1-infected wells [%]
1,CCCCCCCCCCCCCCCC(=O)O[C@@H]1[C@@H](O)[C@@H](O)[C@@H]([C@H](NC(=O)[C@@H]2C[C@@H](CCC)CN2C)[C@H](C)Cl)O[C@@H]1SC [Clindamycin palmitate HCl],85.3 ± 3.2
2,Cc1cc(-c2ccccc2)nnc1NCCN1CCOCC1 [Minaprine dihydrochloride],94.3 ± 12
3,Cc1ccccc1-c1cc(N2CCN(C)CC2)ncc1N(C)C(=O)C(C)(C)c1cc(C(F)(F)F)cc(C(F)(F)F)c1 [Netupitant],146 ± 30
4,CN1CCC(=C2c3ccccc3CCn3c(C=O)cnc32)CC1 [Alcaftadine],127.9 ± 0.97
5,CCOC(=O)CCC(=O)O[C@H]1[C@H](O[C@@H]2[C@@H](C)[C@H](O[C@H]3C[C@@](C)(OC)[C@@H](O)[C@H](C)O3)[C@@H](C)C(=O)O[C@H](CC)[C@@](C)(O)[C@H](O)[C@@H](C)C(=O)[C@H](C)C[C@@]2(C)O)O[C@H](C)C[C@@H]1N(C)C [Erythromycin Ethylsuccinate],118 ± 17
6,C[C@@H](O)[C@@H]1NC(=O)[C@H](CCCCN)NC(=O)[C@@H](Cc2c[nH]c3ccccc23)NC(=O)[C@H](Cc2ccccc2)NC(=O)[C@@H](NC(=O)[C@H](N)Cc2ccccc2)CSSC[C@@H](C(=O)N[C@H](CO)[C@@H](C)O)NC1=O [Octreotide Acetate],96.3 ± 13
7,CC(O)C(=O)O.N (stereo not given) [Ammonium lactate],91.3 ± 9.4
8,CCn1c(=O)c(-c2cc[nH]n2)cc2c(C)nc(N)nc21,79.6 ± 6.9
9,CC1(C)S[C@@H]2[C@H](NC(=O)[C@H](N)c3ccccc3)C(=O)N2[C@H]1C(=O)OCOC(=O)[C@@H]1N2C(=O)C[C@H]2S(=O)(=O)C1(C)C [Sultamicillin],104 ± 5.9
10,COc1cc(S(=O)(=O)O)ccc1O [Sulfogaiacol],98.6 ± 40
11,O=C(Nc1nc2cccc(-c3ccc(CN4CCS(=O)(=O)CC4)cc3)n2n1)C1CC1 [Filgotinib (GLPG0634)],76.8 ± 6.2
12,Nc1nc2c(ncn2COC(CO)CO)c(=O)[nH]1 [Ganciclovir],192.4 ± 0.4
13,C=C1[C@H](CO)[C@@H](O)C[C@@H]1n1cnc2c(=O)[nH]c(N)nc21 [Entecavir],130 ± 39
14,CC(C)[C@H](N)C(=O)OCCOCn1cnc2c(=O)nc(N)[nH]c21 [Valaciclovir HCl],167 ± 22
15,O=c1[nH]cnc2c1ncn2[C@H]1CC[C@@H](CO)O1 [Didanosine],99.6 ± 8.7
16,C=C1[C@H](CO)[C@@H](O)C[C@@H]1n1cnc2c(=O)[nH]c(N)nc21 [Entecavir Hydrate],150 ± 12
17,O=c1[nH]cnc2c1ncn2[C@@H]1O[C@H](CO)[C@@H](O)[C@H]1O [Inosine],126 ± 7.8
18,Nc1nc2c(ncn2COCCO)c(=O)[nH]1 [Aciclovir],225 ± 2.6
19,CS(=O)(=O)Nc1cc2occ(NC=O)c(=O)c2cc1Oc1ccccc1 [Iguratimod],108 ± 15
20,CC(C)OC(=O)CCC/C=C\C[C@@H]1[C@@H](/C=C/[C@@H](O)COc2cccc(C(F)(F)F)c2)[C@H](O)C[C@@H]1O [Travoprost],39.8 ± 12
21,C[C@@H](O)[C@H]1C(=O)N2C(C(=O)[O-])=C(SC3Cn4cnc[n+]4C3)[C@H](C)[C@H]12 (stereo not given in full) [Biapenem],91.1 ± 10
22,O=C(O)C(=O)O.[NH-][C@@H]1CCCC[C@H]1[NH-].[Pt+2] [Oxaliplatin],64.1 ± 10
